# Source: PubChem BioAssay (several laboratories)
# CYP2C9 act = activators of human CYP2C9 | P11712 | recombinant CYP2C9, luciferin-H conversion, luminescence; stronger effect = higher value; factor 1 = untreated enzyme, 0 = blocked | activation factor at 5 µM | 96,000 tested, 1.4% active | AID 1024;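 active = activation factor of 2 or more for CYP2C9 at a 5 µM dose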;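 also: 0 = sulfaphenazole-blocked wells and 1 = vehicle-only wells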
# CYP2C19 inh = human CYP2C19 inhibition; AID 778; inhibition, % at 5 µM; CYP2C19 Supersomes, luciferin-H EGE luminescence, 30 min; P33261; 96,000 tested, 21% active;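 active = CYP2C19 inhibition above a set limit at 5 µM in the primary screen, cut at about 50% in these data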;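 also: plate controls were negative control wells for no effect and 2.5 mM tranylcypromine positive control for full effect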
# CYP2C19 activ = cytochrome P450 2C19 (human) activation | P33261 | recombinant CYP2C19, luciferin-H EGE luminescence; stronger effect = higher value; 0 = fully inhibited enzyme, 1 = untreated enzyme | activation factor at 5 µM | 96,000 tested, under 10 active;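 active = activation factor of at least 2 at 5 µM in the primary screen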;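 also: 0 = wells with 2.5 mM tranylcypromine and 1 = vehicle-only wells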
# sEH inh = soluble epoxide hydrolase (human) inhibition; P34913; recombinant human sEH enzymatic activity assay; inhibition, % at 2 µM; 91,000 tested, 0.34% active; in the data active = inhibition above about 80%
# Target sequence (P34913 whole entry, looked up): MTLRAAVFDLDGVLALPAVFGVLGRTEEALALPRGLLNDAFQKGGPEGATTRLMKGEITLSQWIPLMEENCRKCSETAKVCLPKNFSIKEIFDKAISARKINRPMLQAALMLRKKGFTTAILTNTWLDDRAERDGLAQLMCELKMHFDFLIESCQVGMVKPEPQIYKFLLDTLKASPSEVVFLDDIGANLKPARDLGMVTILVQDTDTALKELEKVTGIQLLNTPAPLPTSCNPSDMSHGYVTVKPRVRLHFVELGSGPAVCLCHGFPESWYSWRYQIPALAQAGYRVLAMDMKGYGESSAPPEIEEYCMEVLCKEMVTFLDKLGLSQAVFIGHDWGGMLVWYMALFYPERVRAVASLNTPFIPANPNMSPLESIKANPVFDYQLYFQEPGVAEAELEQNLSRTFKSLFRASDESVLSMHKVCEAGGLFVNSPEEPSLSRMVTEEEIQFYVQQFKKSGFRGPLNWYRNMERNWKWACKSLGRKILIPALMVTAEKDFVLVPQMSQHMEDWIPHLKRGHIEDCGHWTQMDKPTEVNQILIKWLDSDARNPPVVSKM
# sEH act = soluble epoxide hydrolase (human) activation; P34913; purified human sEH enzymatic activity, activator screen; activation, % at 2 µM; 91,000 tested, 0.04% active; AID 717; in the data active = activation above about 37%
# CYP2C9 inh = inhibitors of human CYP2C9; 96,000 tested, 20% active; P11712; CYP2C9 Supersomes, luciferin-H conversion, luminescence; inhibition, % at 5 µM; AID 777;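 active = blocking of liver enzyme CYP2C9 beyond about 50% at 5 µM, limit read from the data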
# An asterisk follows results filed as active; . = no result given. Only some compounds are listed: those with a hit (about 27% of all), similar ones and a draw of the others.
SMILES,CYP2C9 act,CYP2C19 inh,CYP2C19 activ,sEH inh,sEH act,CYP2C9 inh
N#CCSc1nnc(C2CCCCC2)n1-c1ccccc1,1,1.2,1,-7.7,5.6,0.4
Cc1ccc2oc3nc(C)c(C(=O)Nc4cccc(C(F)(F)F)c4)cc3c(=O)c2c1,0.1,26.5,0.7,-9.8,8.5,88.4*
CC1C/C(=N/NC(=O)c2cccc(F)c2)c2ccc(O)cc2C1 (centres undefined),1.6,51.0*,0.5,25.1,-25.0,-60.5
Cc1cccc(Cn2cc(SCC(=O)Nc3nccs3)c3ccccc32)c1,0.4,-13.9,1.1,-0.3,2.6,60.4*
O=C(NCc1ccco1)c1ccc(COCC(F)(F)C(F)F)cc1,0.9,-0.8,1,-4.2,3.1,12.2
CCC(C)(c1ccc(C=O)s1)c1ccc(C=O)s1,0.5,27.8,0.7,2.6,-5.4,51.7*
CCOC(=O)c1cnc(SCC(=O)Nc2ccc3c(c2)OCCO3)nc1N,0.3,37.5,0.6,11.2,-12.7,69.3*
Cc1ccc(C(=O)CNc2nc3c(c(=O)[nH]c(=O)n3C)n2Cc2ccccc2)cc1,0.2,88.4*,0.1,7.3,-7.4,79.0*
Brc1ccc(-c2cn3c(n2)CCc2ccc4cccnc4c2-3)cc1,1,5.4,0.9,-13.2,16.4,3.8
O=c1c2sc3nc(N4CCOCC4)c4c(c3c2ncn1CCc1ccccc1)CCCC4,0.4,52.5*,0.5,20.1,-17.8,60.6*
COc1ccc(-c2nc(C#N)c(N3CCCCCC3)o2)cc1,0.5,10.3,0.9,-6.8,5.2,50.2*
O=C(CCc1ccccc1)Nc1cc(Cl)ccc1O,0.1,99.4*,0,1.4,0.0,88.1*
O=C(COC(=O)Cc1ccc2c(c1)OCCO2)Nc1ccc(S(=O)(=O)N2CCCC2)cc1,0.8,-17.3,1.2,18.8,-20.4,24.7
CN(C)c1ccnc(N(Cc2ccccc2)Cc2ccccc2)c1C#N,0.1,96.2*,0,-9.6,12.6,95.0*
COc1cc(C(=O)N2CCN(C(=O)Cc3ccccc3)CC2)cc(OC)c1OC,1.1,-18.2,1.2,-2.1,1.7,-14.9
Cc1nnsc1C(=O)NC(C)C12CC3CC(CC(C3)C1)C2 (centres undefined),0.8,52.1*,0.5,-7.7,8.4,24.5
COc1ccccc1CNC(=O)CCCOc1cc(=O)n(C)c2ccccc12,1.3,4.5,1,-0.1,3.0,-28.4
Cc1cc(-c2ccc(Cl)cc2)c(C#N)c(N)n1,0.8,23.1,0.8,-2.0,2.9,16.2
O=C1N(c2ccc(Cl)c(Cl)c2)CN(Cc2ccccc2)CN1n1cnnc1,1.2,-8.3,1.1,10.9,-7.3,-16.5
CCOC(=O)c1cc2sccc2n1CC(=O)O,0.7,3.1,1,1.1,-2.9,27.5
Cc1ccc(C(C)C)c(OCC(=O)Nc2ccccc2N2CCN(C)CC2)c1,0.1,68.9*,0.3,-1.8,1.9,86.8*
O=C1CSC(=S)N1CC1CCCO1 (centres undefined),0.8,19.6,0.8,-1.0,0.7,20.0
NC(=O)c1ccsc1NC(=O)C1CCCCC1,0.7,62.7*,0.4,-5.9,8.3,32.8
O=C(NCC1CCCO1)c1ccc(CS(=O)(=O)Cc2ccc(F)cc2)o1 (centres undefined),0.7,5.3,0.9,-11.2,11.5,31.0
Cc1ccnc(N2CCN(c3c4c(c(C#N)c5nc6ccccc6n35)CCC4)CC2)c1,.,.,.,-6.7,10.6,.
SMILES,CYP2C9 act,CYP2C19 inh,CYP2C19 activ,sEH inh,sEH act,CYP2C9 inh
COc1ccc2c(c1)c(=O)c(Br)c(C)n2Cc1ccccc1,1,19.2,0.8,.,.,-4.7
CS(=O)(=O)N1CCCC(C(=O)NCc2ccccc2Cl)C1 (centres undefined),1,19.4,0.8,28.8,-29.1,-1.4
COC(=O)c1ccc(Cn2cnc3c(sc4nc(N5CCOCC5)c5c(c43)CCCC5)c2=O)o1,0.5,22.3,0.8,.,.,52.0*
CC(=O)N1CCc2cc(S(=O)(=O)NCCC3=CCCCC3)ccc21,.,.,.,-2.0,0.2,.
c1ccc(N(c2ccccc2)c2nc(N3CCCC3)nc(-n3ccnc3)n2)cc1,0.9,-0.6,1,7.5,-6.1,5.7
COC(=O)c1ccc(CC(=O)c2ccc(O)cc2O)o1,0.5,31.0,0.7,-10.4,13.7,52.5*
O=C(CSc1nnnn1Cc1ccccc1)N1CCN(c2ccccc2)CC1,1.2,-3.5,1,1.2,-1.6,-18.9
O=C(CCn1cccc1)NCCc1ccc(Cl)cc1,0.8,58.9*,0.4,14.3,-10.8,23.7
CCOC(=O)/C(C#N)=C/c1cc(C)n(-c2ccc(C)cc2)c1C,0.4,15.7,0.8,-0.2,-2.4,55.1*
COc1ccc2nc(SCC(=O)N3CCN(c4ccccc4F)CC3)c(C#N)cc2c1,.,.,.,-15.7,17.4,.
Cc1ccc(N2CCCCn3c2nc2c3c(=O)[nH]c(=O)n2C)cc1,0.9,7.8,0.9,-5.0,4.5,12.1
CCC1(CC)C(=O)NN(c2ccccc2)C1=O,.,.,.,7.0,-5.8,.
Cn1c(=O)c2cc(S(=O)(=O)NC(C(=O)N3CCCCCC3)c3ccccc3)ccc2n(C)c1=O (centres undefined),0.6,47.3,0.5,3.5,-4.2,41.1
CCCCNC(=O)C(C#N)c1nc2ccccc2nc1N1CCN(c2ccccc2F)CC1 (centres undefined),.,.,.,0.8,-1.1,.
COCCn1c(-c2ccsc2)nc2c1c(=O)[nH]c(=O)n2CC(C)C,1.1,55.3*,0.4,-10.1,8.2,-6.6
CC(=O)Oc1ccc2ccccc2c1C(NC(=O)Cc1ccccc1)c1ccccc1Cl (centres undefined),0.5,63.1*,0.4,2.4,-0.1,48.1
O=C(C1CCCN(S(=O)(=O)c2cccnc2)C1)N1CCN(c2ccccn2)CC1 (centres undefined),0.4,9.1,0.9,-17.3,16.2,63.1*
O=c1oc(-c2cccs2)nc2scc(-c3cccs3)c12,1.4,-4.8,1,-17.4,20.0,-36.5
O=C(N/N=C/c1ccc(F)cc1)c1cc(-c2ccco2)nc2ccccc12,0.9,-1.8,1,-10.3,10.2,7.2
COc1cc2cc(C(c3nnnn3C3CCCC3)N(C)C3CCCCC3)c(=O)[nH]c2cc1OC (centres undefined),.,.,.,0.8,-1.3,.
CCNC(=O)/C(=C/c1ccc2c(c1)OCO2)NC(=O)c1ccc(Br)cc1,0.7,31.6,0.7,-3.1,2.8,25.7
Cc1nc2nc(Cc3ccccc3)[nH]n2c(=O)c1Cl,0.3,-13.6,1.1,-7.5,11.4,68.7*
CC1CN=C(N(C(=O)Nc2ccccc2)c2ccc(F)cc2)S1 (centres undefined),0.2,75.9*,0.2,9.8,-12.2,76.1*
